In the supplement of paper PMC6609913:
Structures can show the parent of a compound that is named as a salt. ± gives the standard deviation of the averaged measurements. Whole data set: some 1,300 compounds, median “normalised cell viability” near 1, cut for the lowest 2% near 0.15. This is one part of a sample in which the lowest values are shown more often than they occur.

System: V-C8 + BRCA2 (BRCA2-proficient hamster cells)
Experiment: normalised cell viability (fraction of plate median); higher = more viable cells (less toxic)
Conditions: 5 µM
Procedure, shortened: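 In two screens, library drugs at 5 μM were given for 3 days (screen 1) or 6 days (screen 2) to hamster V-C8 cells without BRCA2 and V-C8 cells with BRCA2 restored, seeded 24 h earlier in 96-well plates. A resazurin assay gave the cell viability readout, expressed as modified robust per cent of sample against the plate median, with triplicate wells averaged.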

NCCC(O)C(=O)NC1CC(N)C(OC2OC(CN)C(O)[C@H](O)[C@@H]2N)[C@H](OC2O[C@H](CO)[C@@H](O)[C@@H]2O)[C@@H]1O (some centres undefined) [Butirosin disulfate salt]
normalised cell viability (treatment time: 3 days): 0.979 ± 0.026 | normalised cell viability (treatment time: 6 days): 0.868 ± 0.3

CC(C)[N+](C)(CCC(C(N)=O)(c1ccccc1)c1ccccc1)C(C)C [Isopropamide iodide]
normalised cell viability (treatment time: 3 days): 1.04 ± 0.062 | normalised cell viability (treatment time: 6 days): 1.02 ± 0.11

COc1ccc2c(c1)[C@]13CCCC[C@@H]1[C@H](C2)N(C)CC3 [Dextromethorphan hydrobromide monohydrate]
normalised cell viability (treatment time: 3 days): 1.13 ± 0.078 | normalised cell viability (treatment time: 6 days): 1.02 ± 0.054

COc1cc([C@@H]2c3cc4c(cc3[C@H](O)[C@H]3COC(=O)[C@H]23)OCO4)cc(OC)c1OC [Podophyllotoxin]
normalised cell viability (treatment time: 3 days): 0.143 ± 0.0046 | normalised cell viability (treatment time: 6 days): 0.136 ± 0.016

CN1[C@@H]2CC[C@H]1C[C@@H](OC(=O)C(CO)c1ccccc1)C2 (some centres undefined) [Atropine sulfate monohydrate]
normalised cell viability (treatment time: 3 days): 0.925 ± 0.033 | normalised cell viability (treatment time: 6 days): 0.988 ± 0.053

CC[C@@]1(O)C(=O)OCc2c1cc1n(c2=O)Cc2cc3ccccc3nc2-1 [Camptothecine (S,+)]
normalised cell viability (treatment time: 3 days): 0.142 ± 0.014 | normalised cell viability (treatment time: 6 days): 0.124 ± 0.012

OC(c1ccccc1)(c1ccccc1)C1CCNCC1 [Azacyclonol]
normalised cell viability (treatment time: 3 days): 0.985 ± 0.041 | normalised cell viability (treatment time: 6 days): 1.03 ± 0.042

CCC(C)C1O[C@]2(C=C[C@@H]1C)C[C@@H]1CC(C/C=C(\C)[C@@H](OC3C[C@H](OC)[C@@H](OC4C[C@H](OC)[C@@H](O)[C@H](C)O4)[C@H](C)O3)[C@@H](C)/C=C/C=C3\COC4[C@H](O)C(C)=CC(C(=O)O1)[C@]34O)O2 (some centres undefined) [Avermectin B1a]
normalised cell viability (treatment time: 3 days): 0.303 ± 0.021 | normalised cell viability (treatment time: 6 days): 0.193 ± 0.025

C[C@@H]1CC[C@H]2[C@@H](C)C(=O)O[C@@H]3O[C@@]4(C)CC[C@@H]1[C@]32OO4 [Artemisinin]
normalised cell viability (treatment time: 3 days): 0.794 ± 0.024 | normalised cell viability (treatment time: 6 days): 0.87 ± 0.095

CN1CCC2(C)c3cc(O)ccc3N(C)C12 (single isomer, unassigned; (-)) [(-)-Eseroline fumarate salt]
normalised cell viability (treatment time: 3 days): 0.694 ± 0.028 | normalised cell viability (treatment time: 6 days): 0.769 ± 0.015

CC(C)(N)Cc1ccccc1 [Phentermine hydrochloride]
normalised cell viability (treatment time: 3 days): 1 ± 0.041 | normalised cell viability (treatment time: 6 days): 0.995 ± 0.023

NCC(CC(=O)O)c1ccc(Cl)cc1 (racemic) [Baclofen (R,S)]
normalised cell viability (treatment time: 3 days): 0.897 ± 0.079 | normalised cell viability (treatment time: 6 days): 0.956 ± 0.083
